Drawing on PubChem BioAssay AID1259336 (Sattelle Laboratory, UCL Respiratory, Division of Medicine, …, 2017), this text covers log2 fold change growth for 22 compounds.

A number with no mark means an inactive call. Rule as the data show it: active = log2 fold change growth below about -1.8; inactive = the rest.

The assay is described as follows: anthelmintic activity against nematode growth – whole organism, log2 fold change (AID 1259336).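 Also: growth scored by imaging after five days at 20 °C.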 The settings on record: C. elegans growth, anthelmintic screen; hits give low values.
For the compound `Cc1ccc(NC(=O)c2nc[nH]c2C(=O)Nc2nc3ccccc3[nH]2)c(C)c1`, the log2 fold change growth is -0.815.

Take `CC(C)(C)c1cc(C(=O)Nc2cccnc2)cc(C(=O)Nc2cccnc2)c1`: the log2 fold change growth was 0.00293.

Consider `Cc1cc(OCC(=O)NCc2ccccc2)c2cc(Br)ccc2n1`, for which the log2 fold change growth is 0.232.

Regarding `Cc1cc(Nc2ccc(C(F)(F)F)cc2)n2ccnc2n1`, the log2 fold change growth was 0.0805.

With `NC(N)=Nc1ccc(-c2ccc(-c3ccc(N=C(N)N)cc3Cl)o2)c(Cl)c1`, the log2 fold change growth is 0.171.

Turning to `CCOC(=O)c1c(NC(=O)c2c(F)c(F)c(F)c(F)c2F)sc(C(N)=O)c1C`, the log2 fold change growth is 0.119.

As for `COc1ccc(-c2cncc3ccc(C(=O)NCCCn4ccnc4)nc23)cc1`, the log2 fold change growth is 0.283.

Regarding `C[C@H]1CCCCN1C(=O)NCCc1coc(-c2ccc(F)cc2)n1`, the log2 fold change growth is 0.0232.

Turning to `CC1CC1C(=O)NC1CCN(CC2(c3ccccc3)CCCCC2)CC1` (configuration not stated), the log2 fold change growth was 0.347.

As for `CCN(CC)S(=O)(=O)c1ccc(C(=O)Nc2cc(C)nn2-c2nc(C)c(C)c(=O)[nH]2)cc1`, the log2 fold change growth was 0.269.

Consider `Cc1cccc(NC(=O)c2cc(S(=O)(=O)N(C)c3ccc(F)cc3)ccc2Cl)n1`, for which the log2 fold change growth was -0.21.

Take `c1ccc(-c2cc(N3CCCCC3)c3ccccc3n2)nc1`: the log2 fold change growth is -1.36.

As for `Nc1ncc(Br)cc1-c1nc2ncc(Cl)cc2[nH]1`, the log2 fold change growth was 0.329.

With `Cc1nc(-c2ccccn2)nc(N2CC[C@H](Cc3ccccc3)C2)c1Cl`, the log2 fold change growth was -1.52.

Consider `CCNC(=O)[C@H](C)Nc1nc(-c2cccnc2)nc2sc(C)c(C)c12`, for which the log2 fold change growth is 0.136.

With `O=C(NC1=NCCS1)c1sc2cc(F)ccc2c1Cl`, the log2 fold change growth is -0.159.

In the case of `Cc1cccc(-c2nc(Nc3ccncn3)c3sccc3n2)n1`, the log2 fold change growth was 0.438.

As for `Nc1cccnc1Nc1ccc(Cl)cc1`, the log2 fold change growth is 0.497.

For the compound `O=C1COCc2ccc(Br)cc2N1Cc1ccc(C(F)(F)F)cc1`, the log2 fold change growth was -0.402.

Consider `CCc1ccc(S(=O)(=O)Nc2cc(CN3CCN(CCC(C)C)CC3)ccc2C)cc1`, for which the log2 fold change growth is 0.554.

Turning to `CCc1nc2ccccc2n1C[C@H](O)COc1cc(C)ccc1Cl`, the log2 fold change growth was 0.0644.

Consider `Cc1ccc(S(=O)(=O)N2CCN(C(=O)c3cc(-c4ccccc4)n[nH]3)CC2)cc1`, for which the log2 fold change growth was -0.371.
